From PubChem BioAssay (NCI)
About 83,000 compounds went through this panel and 20% of them were active in at least one assay; those are over-represented in the sample as a whole.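 Treatment: one concentration, 48 hours, 96-well format. Scoring: percent growth, with anything below 10 considered active.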 Values without a mark were called inactive. Active and inactive are the calls of the source.

Experiments:
Assay in all cases: NCI-60 one-dose screen, 48 h (100 = growth as untreated, 0 = no growth, -100 = all killed)
Settings in all cases: 10 µM unless noted
[1] = tested on: HCT-15 colon
[2] = tested on: HT29 colon
[3] = tested on: SNB-75 CNS
[4] = tested on: SNB-19 CNS
[5] = tested on: U251 CNS
[6] = tested on: PC-3 prostate
[7] = tested on: SK-MEL-5 melanoma
[8] = tested on: UACC-62 melanoma
[9] = tested on: LOX IMVI melanoma
[10] = tested on: SK-MEL-28 melanoma

SMILES	growth [1]	growth [2]	growth [3]	growth [4]	growth [5]	growth [6]	growth [7]	growth [8]	growth [9]	growth [10]
O=c1oc2ccc([N+](=O)[O-])cc2cc1Br	100%	102%	86.6%	108%	101%	96.8%	102%	101%	97.2%	107%
CN(C)C1CCN(Cc2ccc(NC(=O)c3cncc(C#Cc4cnc(N)c5ncccc45)c3)cc2C(F)(F)F)CC1	53.2%	19.3%	127%	97.8%	-51.5% (active)	80.6%	50.6%	91.5%	–	-53.9% (active)
O=C1c2cccnc2C(=O)c2c1c(C(=O)NCCCN1CCCCC1)c1ccccn21	-71.8% (active)	-1.92% (active)	-95.3% (active)	-72.8% (active)	-48.4% (active)	-18% (active)	-99.5% (active)	-61.4% (active)	–	13.8%
CCSc1nc(NC)c2cc(-c3ccc(C(F)(F)F)cc3)ccc2n1	95.5%	98.9%	99.4%	97%	103%	94.9%	97.9%	92.9%	–	95%
CN(C)CCCC1(c2ccc(F)cc2)OCc2cc(-c3cccc4[nH]ccc34)ccc21 (configuration not stated)	7.57% (active)	-31.3% (active)	11.4%	51.9%	-24.1% (active)	28.6%	-84.1% (active)	37.5%	–	-86% (active)
CCn1c(SCC(=O)c2ccc(Br)cc2)nnc1-c1ccncc1	106%	107%	81.7%	99.2%	99.6%	102%	98.9%	96.8%	101%	109%
CC(C)OC(=O)c1ccc2[nH]c(O)c(C(=Nc3ccc(N(C)C(=O)CN4CCN(C)CC4)cc3)c3ccccc3)c2c1	-14.4% (active)	-48.1% (active)	-98.1% (active)	1.52% (active)	-90.5% (active)	9.18% (active)	-95.4% (active)	-44.1% (active)	–	-54.4% (active)
C=C(C)[C@@H]1CC[C@]2(C(=O)O)CC[C@]3(C)[C@H](CC[C@@H]4[C@@]5(C)C[C@@H](Cc6cn(CCO[C@@H]7O[C@H](COC(C)=O)[C@H](OC(C)=O)[C@H](OC(C)=O)[C@H]7OC(C)=O)nn6)[C@H](O)C(C)(C)[C@@H]5CC[C@]43C)[C@@H]12	70.1%	77.9%	66.5%	64.5%	57.4%	54.9%	53.5%	63.7%	–	76.5%
N#Cc1c(-c2ccc(Cl)cc2)nc(NN=Cc2cccc(O)c2)nc1N1CCOCC1	44.7%	69.8%	46.1%	86.9%	61.6%	63.8%	76.5%	94.1%	61.7%	77.1%
CNC(=O)c1cc(Oc2ccc3nc(NC(C)=O)sc3c2)ccn1	106%	110%	84.4%	106%	98.4%	96.3%	101%	98.8%	–	105%
CCCCN[C@H]1CC[C@@]2(C)[C@@H](CC[C@@]3(C)[C@H]2[C@H](O)C[C@H]2/C(=C(\CCC=C(C)C)C(=O)OC)[C@@H](OC(C)=O)C[C@@]23C)[C@@H]1C	98.8%	95.7%	82.9%	104%	98.2%	95.2%	93.7%	95.5%	97.9%	93.4%
Fc1cc(F)cc(C(c2c[nH]c3ccccc23)c2c[nH]c3ccccc23)c1	79.5%	99.1%	106%	104%	101%	67.1%	88.2%	84.9%	–	101%
O=C(OCc1ccc2c(Cl)cc(Cl)c(O)c2n1)n1cncn1	19.3%	72.6%	44.9%	30.5%	16.3%	42.5%	15.4%	-3.18% (active)	9.57% (active)	35.5%
N#Cc1c(-c2ccccc2)cc(-c2ccccc2)n(CCCCCC(=O)Nc2ccccc2N)c1=O	51.7%	43.7%	32.2%	68.2%	61.2%	43.7%	21.2%	65.5%	–	80.5%
COc1ccc2c(O)c(/C=C3\N=Nc4ncccc43)oc2c1C[C@H]1CCNC[C@H]1F	7.66% (active)	5.05% (active)	-61.2% (active)	10.4%	-51% (active)	-5.49% (active)	-30.1% (active)	-15.4% (active)	–	8.22% (active)
Cc1ccc2c3c(c(=O)[nH]c2c1)C1(C(C#N)=C(N)O3)c2cc(Br)ccc2-c2ccc(Br)cc21	11.4%	-14.7% (active)	-26.8% (active)	-30% (active)	-66.4% (active)	-30.2% (active)	–	40.1%	2.99% (active)	48.7%
CN(CCn1sc(=O)n(Cc2ccccc2)c1=O)Cc1ccc2c(Cl)cc(Cl)c(O)c2n1	16.3%	39.9%	74.6%	39.7%	27%	35.5%	59.5%	29.8%	–	59.8%
O=C(c1ccc(Cl)cc1)N1CCN(c2ccnc3cc(Cl)ccc23)CC1	95.5%	81.7%	110%	84.2%	78.7%	80%	–	71.5%	103%	99.6%
CN(C)CCNC(=O)c1cccc(-c2cnc3ccc(-c4ccc5c(c4)OCO5)nn23)c1	46%	10.9%	73.2%	84.3%	86.1%	61.5%	–	81.8%	20.7%	99.5%
CCCCCCCCCCCCCCCCCCOc1ccccc1CC(=O)NCC[N+]1(C)CCCC1	93.9%	8.69% (active)	45%	35.2%	6.79% (active)	4.91% (active)	–	43.2%	53.4%	84.2%
COc1cc(NC(C)CCCNC(C)C)c2ncccc2c1OC (configuration not stated)	99.3%	120%	87.6%	93%	92%	90.8%	–	85%	83.5%	108%
O=C(O)[C@@H]1c2ccccc2-c2ccccc2[C@H]1C(=O)O	101%	102%	93.3%	100%	106%	90.9%	110%	96%	–	102%
C=C1C(=O)O[C@H]2[C@H]1CC/C(COC(=O)CSCCSCC(=O)OC/C1=C/CC[C@@]3(C)O[C@H]3[C@H]3OC(=O)C(=C)[C@@H]3CC1)=C\CC[C@@]1(C)O[C@@H]21	-18.1% (active)	0.0255% (active)	56.6%	55.9%	7.29% (active)	1.19% (active)	–	25.6%	-53.3% (active)	4.71% (active)
Cn1c(=O)c2[nH]c(N/N=C/c3ccccc3Br)nc2n(C)c1=O	100%	106%	97.6%	109%	111%	98.4%	–	96.6%	104%	107%
CC1=C(CCC(C)N(C)Cc2ccc(OCCCN3CCCC3)cc2)C(C)(C)CCC1 (configuration not stated)	-14% (active)	-12% (active)	63.1%	41.8%	-11.9% (active)	31.8%	–	-63.9% (active)	-81.4% (active)	-80.6% (active)
CCN(CC)CCSc1nc(-c2ccccc2)c(C#N)c(=O)[nH]1	117%	142%	129%	101%	105%	116%	–	108%	99.9%	110%
CCOC(=O)c1nc(Nc2ccc(NC(=O)Nc3ccc(F)cc3)cc2)c2ccccc2n1	100%	106%	78.7%	98%	103%	103%	–	101%	90.9%	105%
C=CCc1c2c(c(OC)c3ccoc13)C(=O)/C(=C/c1ccccc1OC)O2	45.2%	44.6%	35.8%	73%	46.2%	55.2%	–	46.4%	38.3%	81.1%
